Experimental data: ChEMBL document CHEMBL1961873, “Compounds: GSK PKIS; Assays: Nanosyn kinase panel” (2012)

Columns and labels:
[1] = molecular target: Mitogen-activated protein kinase 3 (Homo sapiens) (UniProt P27361); settings: at 1 µM;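 further: values are mean percent inhibition of MAPK3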
[2] = molecular target: SRSF protein kinase 3 (Homo sapiens) (UniProt Q9UPE1); settings: at 0.1 µM
[3] = molecular target: SRSF protein kinase 3 (Homo sapiens) (UniProt Q9UPE1); settings: at 1 µM
[4] = molecular target: Mitogen-activated protein kinase 14 (Homo sapiens) (UniProt Q16539); settings: at 0.1 µM
Sequence of Mitogen-activated protein kinase 14 (Homo sapiens) (Q16539 whole entry): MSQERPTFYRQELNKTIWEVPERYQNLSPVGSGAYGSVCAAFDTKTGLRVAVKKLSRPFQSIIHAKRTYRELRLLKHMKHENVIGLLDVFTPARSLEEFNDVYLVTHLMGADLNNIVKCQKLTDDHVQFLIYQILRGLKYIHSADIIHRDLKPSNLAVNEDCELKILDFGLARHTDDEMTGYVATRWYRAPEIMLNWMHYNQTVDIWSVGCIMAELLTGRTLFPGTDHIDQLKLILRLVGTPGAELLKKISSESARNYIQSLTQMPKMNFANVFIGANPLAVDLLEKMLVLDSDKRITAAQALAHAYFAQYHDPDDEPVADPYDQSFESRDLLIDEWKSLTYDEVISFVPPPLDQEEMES

[5] = molecular target: Mitogen-activated protein kinase 14 (Homo sapiens) (UniProt Q16539); settings: at 1 µM
[6] = molecular target: Mitogen-activated protein kinase 11 (Homo sapiens) (UniProt Q15759); settings: at 0.1 µM
Sequence of Mitogen-activated protein kinase 11 (Homo sapiens) (Q15759 whole entry): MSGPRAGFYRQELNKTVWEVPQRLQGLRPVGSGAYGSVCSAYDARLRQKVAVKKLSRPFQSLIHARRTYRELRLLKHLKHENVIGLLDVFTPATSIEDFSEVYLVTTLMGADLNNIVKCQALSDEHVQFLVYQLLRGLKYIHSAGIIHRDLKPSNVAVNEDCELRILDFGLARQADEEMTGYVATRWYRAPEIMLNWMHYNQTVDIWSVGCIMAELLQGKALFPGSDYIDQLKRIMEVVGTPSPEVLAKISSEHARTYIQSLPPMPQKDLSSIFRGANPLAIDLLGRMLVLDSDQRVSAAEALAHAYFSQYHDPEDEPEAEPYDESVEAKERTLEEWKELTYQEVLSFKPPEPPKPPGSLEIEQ

[7] = molecular target: Mitogen-activated protein kinase 11 (Homo sapiens) (UniProt Q15759); settings: at 1 µM
[8] = molecular target: T1, Mitogen-activated protein kinase 13 (Homo sapiens) (UniProt O15264); settings: at 0.1 µM
T1 sequence (whole entry): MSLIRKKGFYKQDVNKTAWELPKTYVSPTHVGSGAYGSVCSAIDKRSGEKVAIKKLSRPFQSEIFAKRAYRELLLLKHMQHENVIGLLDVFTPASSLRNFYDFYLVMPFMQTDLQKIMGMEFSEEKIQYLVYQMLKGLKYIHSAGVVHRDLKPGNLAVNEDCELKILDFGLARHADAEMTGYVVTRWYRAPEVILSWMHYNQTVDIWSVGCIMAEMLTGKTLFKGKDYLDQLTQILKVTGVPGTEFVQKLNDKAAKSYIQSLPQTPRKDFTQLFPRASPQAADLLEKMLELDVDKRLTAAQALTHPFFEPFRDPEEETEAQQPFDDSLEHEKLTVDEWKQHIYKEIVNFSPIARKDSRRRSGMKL

[9] = molecular target: T1, Mitogen-activated protein kinase 13 (Homo sapiens); settings: at 1 µM
[10] = molecular target: T2, Mitogen-activated protein kinase 12 (Homo sapiens) (UniProt P53778); settings: at 0.1 µM
T2 sequence (whole entry): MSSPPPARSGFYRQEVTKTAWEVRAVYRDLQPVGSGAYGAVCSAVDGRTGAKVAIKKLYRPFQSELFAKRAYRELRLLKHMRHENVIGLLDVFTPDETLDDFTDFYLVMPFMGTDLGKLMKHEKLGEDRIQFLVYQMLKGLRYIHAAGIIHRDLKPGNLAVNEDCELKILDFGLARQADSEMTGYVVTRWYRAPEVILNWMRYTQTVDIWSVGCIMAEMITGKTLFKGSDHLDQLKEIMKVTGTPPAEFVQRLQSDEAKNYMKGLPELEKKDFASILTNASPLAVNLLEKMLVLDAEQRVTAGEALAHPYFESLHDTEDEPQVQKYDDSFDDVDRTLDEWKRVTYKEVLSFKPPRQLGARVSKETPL

Sequence of Mitogen-activated protein kinase 3 (Homo sapiens) (P27361 whole entry): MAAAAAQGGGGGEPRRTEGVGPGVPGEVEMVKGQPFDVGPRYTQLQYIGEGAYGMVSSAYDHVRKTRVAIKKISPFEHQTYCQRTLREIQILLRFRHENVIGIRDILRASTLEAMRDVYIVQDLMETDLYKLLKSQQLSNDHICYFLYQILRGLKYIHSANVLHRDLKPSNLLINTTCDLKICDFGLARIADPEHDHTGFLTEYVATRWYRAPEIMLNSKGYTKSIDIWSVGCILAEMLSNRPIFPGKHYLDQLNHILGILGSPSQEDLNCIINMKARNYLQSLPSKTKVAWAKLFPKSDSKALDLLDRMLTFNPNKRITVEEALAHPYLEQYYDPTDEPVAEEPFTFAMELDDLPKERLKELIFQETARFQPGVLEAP
Sequence of SRSF protein kinase 3 (Homo sapiens) (Q9UPE1 whole entry): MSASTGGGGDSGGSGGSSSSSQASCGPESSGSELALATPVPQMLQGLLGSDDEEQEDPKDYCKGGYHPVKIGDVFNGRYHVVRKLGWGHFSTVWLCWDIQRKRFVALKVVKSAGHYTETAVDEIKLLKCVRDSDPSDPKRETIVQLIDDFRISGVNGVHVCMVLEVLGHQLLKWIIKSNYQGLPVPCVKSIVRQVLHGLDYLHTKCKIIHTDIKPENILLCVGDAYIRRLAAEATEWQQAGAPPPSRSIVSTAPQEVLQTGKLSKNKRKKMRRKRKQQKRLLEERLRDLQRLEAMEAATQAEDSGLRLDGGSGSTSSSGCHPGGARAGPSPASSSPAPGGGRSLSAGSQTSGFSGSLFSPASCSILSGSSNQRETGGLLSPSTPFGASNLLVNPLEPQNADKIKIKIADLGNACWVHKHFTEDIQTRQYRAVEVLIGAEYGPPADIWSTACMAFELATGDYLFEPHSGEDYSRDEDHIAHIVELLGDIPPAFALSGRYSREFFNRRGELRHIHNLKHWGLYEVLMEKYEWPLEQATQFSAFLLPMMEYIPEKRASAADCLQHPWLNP

Structure (SMILES) | inhibition [1] [%] | inhibition [2] [%] | inhibition [3] [%] | inhibition [4] [%] | inhibition [5] [%] | inhibition [6] [%] | inhibition [7] [%] | inhibition [8] [%] | inhibition [9] [%] | inhibition [10] [%]
COc1cc(/C=N/Nc2ncnc3[nH]ncc23)ccc1O | 6.69 | 0.77 | 1.87 | 7.26 | 6.91 | 4.13 | 4.56 | 1.51 | 5.72 | 0.15
CN(C)CCOc1ccc(-c2nc(-c3ccncc3)c(-c3ccc4c(c3)CC/C4=N\O)[nH]2)cc1 | 3.36 | 1.13 | 1.14 | 3.87 | 15.9 | 2.37 | 6.69 | 0.98 | 4.84 | 1.54
CCN1CCC(CC(=O)Nc2n[nH]c3nnc(-c4cccc(F)c4F)cc23)CC1 | 2.9 | -0.22 | 0.53 | 1.3 | 1.76 | 2.75 | 4.66 | 1.08 | 0.01 | 1.4
Clc1ccc(-c2nn3ncccc3c2-c2ccnc(Nc3ccccc3)n2)cc1 | 0.24 | -0.67 | -1.16 | 46.5 | 82.8 | 13.1 | 58.8 | 0.09 | 1.39 | 2.11
c1cc(-c2cnn3nc(N4CCOCC4)ccc23)nc(NC2CC2)n1 | 3.9 | 2.15 | 9.24 | 6.66 | 16.6 | 3.09 | 13.1 | 6.27 | 19.7 | 0.63
Nc1nc(-c2cccc(Cl)c2)c(-c2ccc3ncccc3n2)s1 | 2.62 | -1.86 | 0.63 | 8.73 | 50 | 5.89 | 19.1 | 3.72 | 5.27 | 8.76
CCn1c(-c2nonc2N)nc2c(C#CC(C)(C)O)nc(OC[C@H](N)c3ccccc3)cc21 | 2.26 | 3.21 | -2.11 | 4.73 | 7.11 | 3.41 | 4.89 | 1.8 | 1.9 | 2.38
O=C(O[C@H]1CN[C@H](C#Cc2cc3ncnc(Nc4ccc(Cc5ccccc5)cc4)c3s2)C1)N1CCOCC1 | 2.11 | -2.44 | -1.14 | 4.54 | 2.37 | 0.92 | 4.95 | 2.02 | 0.36 | 1.75
Fc1ccc(-c2nn3ncccc3c2-c2ccnc(Nc3ccc4c(c3)OCCO4)n2)cc1 | 11.3 | -0.97 | -1.91 | 72 | 92.8 | 48.6 | 78.7 | 3.53 | 6.19 | 2.92
CCc1nn2ncccc2c1-c1ccnc(NC2CC2)n1 | 4.9 | -0.73 | -0.47 | 4.19 | 7.08 | 5.64 | 7.82 | 3.24 | 3.22 | 2.35
Cc1ccc(O)cc1Nc1ccnc2cc(-c3ccccn3)ccc12 | 4.04 | 1.4 | 0.54 | 13.9 | 58.8 | 4.81 | 9.25 | 5.51 | 2.99 | 1.52
c1ccc(COc2ccc(Nc3ncnc4ccc(-c5ccco5)cc34)cc2)cc1 | 1.18 | -1.34 | -0.68 | 2.18 | 2.81 | 1.43 | 0.27 | 0.6 | -0.53 | 0.76
COc1ccc(-c2cc3c(N)ncnc3o2)cc1 | -1.51 | -0.13 | -0.8 | -1.46 | 0.41 | -1.4 | -0.96 | -2.33 | -2.56 | -1.44
COc1ccc2[nH]c3c4[nH]c5ccc(OC)cc5c4c4c(c3c2c1)C(=O)NC4=O | 6.91 | 1.23 | 18.3 | 4.65 | 10.8 | 3.15 | 7.66 | 0.8 | 2.74 | 4.16
CCNC(=O)O[C@H]1CN[C@H](C#Cc2cc3ncnc(Nc4ccc(OCc5cccc(F)c5)c(Cl)c4)c3s2)C1 | 1.29 | 1.52 | 0.88 | 1.94 | 5.4 | 4.81 | -1.11 | 1.7 | 2.64 | -0.39
NC(=O)c1sc(-n2cnc3ccc(C(F)(F)F)cc32)cc1OCc1ccccc1Br | 0.62 | -1.67 | -0.41 | 8.95 | 10.3 | 2.71 | 5.44 | -1.12 | 3.69 | 1.64
COc1cc(N2CCN(C(C)C)CC2)ccc1Nc1nc(Nc2ccc(F)cc2C(N)=O)c2cc[nH]c2n1 | 5.68 | 4.97 | 4.84 | 4.36 | 8.96 | 1.51 | 9.48 | 0.06 | 2.28 | 0.86

Structure (SMILES) | inhibition [1] [%] | inhibition [2] [%] | inhibition [3] [%] | inhibition [4] [%] | inhibition [5] [%] | inhibition [6] [%] | inhibition [7] [%] | inhibition [8] [%] | inhibition [9] [%] | inhibition [10] [%]
[O-][S+]1CCN(Cc2ccc(-c3ccc4ncnc(Nc5ccc(OCc6cccc(F)c6)c(Cl)c5)c4c3)o2)CC1 | 4.13 | -2.3 | -1 | 15.9 | 14.9 | 7.73 | 6.99 | 4.67 | 3 | 3.02
CC(C)COC(=O)c1ccc2c(c1)/C(=C/Nc1ccc(S(N)(=O)=O)cc1)C(=O)N2 | 13.5 | -1.27 | -1.97 | -0.94 | -2.21 | -0.49 | 7.86 | -1 | 1.38 | 0.22
CN1CCC(n2cnc(-c3ccc(F)cc3)c2-c2ccnc(N)n2)CC1 | 3.12 | -0.19 | -0.82 | 49.7 | 83 | 5.11 | 30.6 | 0.27 | 4.13 | 0.59
COC(=O)Nc1nc2ccc(S(=O)(=O)c3ccc(NC(=O)Nc4cc(C(F)(F)F)ccc4F)cc3)cc2[nH]1 | 3.32 | -1.38 | -1.81 | 3.23 | 8.81 | 8.26 | 8.9 | 1.33 | 2.66 | 1.77
COc1cc2c(cc1Nc1nc(Nc3ccsc3C(N)=O)c3cc[nH]c3n1)N(C(=O)CN(C)C)CCC2(C)C | 3.62 | 0.09 | 3.51 | 4.03 | 10.7 | 5.19 | 8.81 | 2.03 | 9.12 | 1.64
O=S(=O)(CCNCc1ccc(-c2ccc3ncnc(Nc4ccc(OCc5cccc(F)c5)c(Cl)c4)c3c2)o1)c1ccccc1 | 6 | -1.7 | 3.71 | 16.1 | 14 | 6.03 | 6.99 | 6.05 | 5.53 | 3.55
N#Cc1c(NC(=O)CN2CCOCC2)sc2c1CCCC2 | 6.78 | -1.65 | 2.65 | 5.67 | 9.2 | 1.86 | 7.38 | 6 | 5.61 | 3.4
CCCN1CCC(c2ccc(Nc3nc(Nc4cc(F)ccc4C(N)=O)c4cc[nH]c4n3)c(OC)c2)CC1 | 13.1 | 0.67 | 25.4 | 1.69 | 11.7 | 6.28 | 14.3 | 0.03 | 5.13 | 1.44
O=C(Nc1n[nH]c2cc(-c3ccc(F)cc3)ccc12)C1CC1 | 0.11 | -0.27 | 0.1 | 3.02 | 7.71 | 3.42 | 7.25 | 2.38 | 4.36 | 2.05
NS(=O)(=O)c1ccc(N/N=C2\C(=O)Nc3ccc4ncccc4c32)cc1 | 30.9 | -0.65 | -0.87 | 0.75 | 12.3 | 7.81 | 26.7 | 0.25 | 10 | 3.34
CS(=O)(=O)CCNCc1ccc(-c2ccc3ncnc(Nc4ccc(OCc5ccccc5)c(C(F)(F)F)c4)c3c2)o1 | 3.07 | -3 | -1.24 | 5.55 | 2.96 | 4.3 | 5.41 | 3.67 | 2.13 | 2.6
N#Cc1c(NC(=O)c2ccc(F)cc2)sc2c1CCCC2 | -0.36 | -1.54 | 0.88 | -0.55 | 3.42 | 1.36 | -0.91 | -0.62 | 0.84 | 0.35
COc1ccc2c(-c3ccnc(Nc4cccc(OC(F)(F)F)c4)n3)cnn2n1 | 3.9 | -1.04 | 2.71 | 2.92 | 8.4 | 0.17 | 5.04 | -1.73 | 7.58 | 1.78
CCn1cc(-c2ccnc3[nH]ccc23)c(-c2cccc(NC(=O)Nc3ccc(OCc4ccccc4)cc3)c2)n1 | 0.79 | -1.98 | -1.89 | 0.81 | 1.53 | 5.07 | 3.29 | -0.53 | -2.06 | -1.09
Cc1cccc(Nc2ncc(-c3ccccc3)o2)c1 | 3.87 | 3.41 | -1.61 | 5.91 | 6.59 | 3.23 | 6.62 | 1.76 | 2.94 | 2.73
COc1ccc(-c2nn3ncccc3c2-c2ccnc(Nc3ccc4c(c3)OCCO4)n2)cc1 | 1.27 | -1.29 | -0.23 | 68.9 | 87 | 48.6 | 75.4 | 0.57 | -1.08 | 0.47
